# Screening data from PubChem BioAssay.
# tim10-1 inh = growth inhibitors of tim10-1 mutant yeast, primary screen, luminescence, uHTS; 330,000 compounds, 2.2% hits; S. cerevisiae tim10-1 ts strain growth, BacTiter-Glo, 24 h; AID 463190, 2010; inhibition, % at 20 µM;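 active = inhibition of at least 40%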;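 note: mutant grown at 25 °C; 0% = DMSO wells with yeast and 100% = wells holding no yeast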
# SKKanGAS inh = S. pyogenes SKKanGAS growth inhibitors in kanamycin, primary screen, streptokinase expression inhibitor project, SKKanGAS strain, BacTiter-Glo luminescence; 6 h; inhibition, % at 7.5 µM; 300,000 compounds, 1.3% hits;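 active = mean replicate score, as percent of positive control median, at least 50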;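 note: strain carries kanamycin resistance gene driven by streptokinase promoter and grows in 40 µg/ml kanamycin; loss of luminescence reflects streptokinase promoter inhibition or plain growth inhibition; 0% = median of DMSO wells and 100% = positive control at its reference dose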
# TIM10 inh = growth inhibitors of isogenic TIM10 control yeast, primary screen, counter-screen for tim10-1 yeast inhibitor project, luminescence, uHTS | 330,000 compounds, 1.4% hits | S. cerevisiae TIM10 strain growth, BacTiter-Glo luminescence, 24 h | inhibition, % at 10 µM | AID 463195, 2010;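 active = inhibition of 40% or more at the single tested concentration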;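 note: wild-type TIM10 isogenic control strain grown at permissive 25 °C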
# tim23-1 inh = growth inhibitors of tim23-1 mutant yeast, primary screen, luminescence, uHTS; S. cerevisiae tim23-1 growth, BacTiter-Glo luminescence, 24 h; inhibition, % at 20 µM; 330,000 compounds, 1.3% hits;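 active = growth inhibition of the mutant yeast at or above 50%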;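 note: temperature-sensitive mutant grown at 25 °C; plate controls were DMSO-treated mutant yeast for no effect and medium wells lacking yeast for full effect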
# Calb FLC = C. albicans growth inhibition with fluconazole, primary screen, CaCi-2 strain, Alamar Blue fluorescence; C. albicans CaCi-2 (fluconazole-resistant clinical isolate) + fluconazole, 48 h; growth inhibition, % (test concentration not listed); 300,000 compounds, 0.57% hits; AID 1979, 2009;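 active = growth inhibition above about 58% in most replicates, limit read from the data, passing the limit was not always enough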;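 note: all wells also contain fluconazole at 8 µg/ml as a sub-toxic cotreatment; 0% = median of DMSO wells and 100% = median of geldanamycin control wells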
# PfHsp90 set2 = growth inhibition of PfHsp90-expressing yeast, primary screen, antimalarial PfHsp90 inhibitor project, S. cerevisiae, BacTiter-Glo luminescence, single point, set 2; inhibition, % at 9.4 µM; 310,000 compounds, 0.32% hits; AID 504621, 2011; BacTiter-Glo ATP, 48 h; yeast lacking PDR1 and PDR3 efflux regulators;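 active = every replicate shows inhibition above about 80%, whatever the replicate mean, limit read from the data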;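 note: 0% = DMSO neutral controls and 100% = 20 µM radicicol positive controls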
# tim10-1 conf = growth inhibitors of tim10-1 mutant yeast, confirmation, single concentration, luminescence, S. cerevisiae; S. cerevisiae tim10-1 ts strain growth, BacTiter-Glo, 24 h; shares compounds with tim10-1 inh; AID 463213, 2010; 7,400 compounds, 56% hits; inhibition, % at 20 µM;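 active = inhibition of yeast growth at or above a set limit in either of two repeat tests at 20 µM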;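 note: tim10-1 mutant grown at permissive 25 °C to find synthetic lethal compounds; 0% = DMSO yeast wells and 100% = medium wells without yeast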
# TIM10 conf = growth inhibitors of wild-type TIM10 yeast, confirmation, counter-screen for tim10-1 synthetic lethality project, single concentration, luminescence, S. cerevisiae; shares compounds with TIM10 inh; S. cerevisiae tim10 strain growth, BacTiter-Glo luminescence, 24 h; inhibition, % at 10 µM; 4,600 compounds, 63% hits; AID 463215, 2010;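 active = inhibition of yeast growth at or above a set limit in either of two replicates at 10 µM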;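 note: this counterscreen used the strain with wild-type TIM10; 0% = yeast with DMSO and 100% = medium wells lacking yeast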
# tim23-1 confirm = tim23-1 mutant yeast growth inhibitors, confirmation, luminescence, single concentration; inhibition, % at 20 µM; shares compounds with tim23-1 inh; S. cerevisiae tim23-1 growth, BacTiter-Glo luminescence, 24 h; AID 463218, 2010; 4,400 compounds, 83% hits;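 active = inhibition above about 39% in either of two replicate wells at 20 µM, limit read from the data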;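 note: temperature-sensitive tim23-1 mutant grown at 25 °C; 0% = DMSO wells with yeast and 100% = medium wells without yeast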
# * = called active by the depositor; x = no result shown. Most compounds without a hit are left out; they make up all but 4.7% or so of the library.
SMILES,tim10-1 inh,SKKanGAS inh,TIM10 inh,tim23-1 inh,Calb FLC,PfHsp90 set2,tim10-1 conf,TIM10 conf,tim23-1 confirm
Oc1ccc(Oc2ccc3c(C(F)(F)F)cc(C(F)(F)F)nc3n2)cc1,40*,-2,43*,56*,-1,-2,25,13,49*
COC(=O)c1cccc(-n2sc3ccccc3c2=O)c1,24,x,27,22,x,21,x,x,x
O=C(Nc1ccccn1)c1ccc([N+](=O)[O-])o1,44*,-2,44*,46,53,0,39*,35*,x
CC(C)CCNC(=S)Nc1ccc([N+](=O)[O-])cc1,74*,2,52*,60*,-46,14,67*,-40,56*
N/C(Cc1ccc(Cl)cc1Cl)=N\OC(=O)Cc1ccccc1,52*,24,86*,75*,-29,17,23,88*,61*
O=C(NN1C(=O)/C(=C/c2cccs2)SC1=S)c1ccccc1,-21,3,-24,6,-3,-49,x,x,x
C=CCn1c(=O)n2ncnc2c2c3c(sc21)CCCC3,x,-6,x,x,11,-12,x,x,x
COc1ccc(-n2cc(CN3CCCC3)c(-c3cccc(F)c3)n2)cc1,11,0,6,3,-2,-19,x,x,x
CCN(Cc1ccccc1)C(=O)CCS(=O)(=O)c1cc2c(cc1Cl)NC(=O)CO2,21,-4,2,7,-2,41,x,x,x
CCOC(=O)c1[nH]c(C=O)c(C(=O)OCC)c1C,60*,1,67*,76*,2,-12,50*,55*,80*
CNC(=O)c1cc2cccc(OC)c2oc1=O,14,1,4,12,-2,5,x,x,x
CN1C(=O)/C(=C\C(=O)c2cccs2)c2ccccc21,47*,-4,85*,84*,97*,1,70*,81*,-86
CC(C)(C)c1nn(-c2ccccc2)c2[nH]c(=O)c(CNc3ccc4c(c3)OCCO4)cc12,68*,19,56*,83*,4,121*,65*,44*,83*
CCCCc1c(C)c(C#N)c2nc3ccccc3n2c1NCCN(C)C,57*,-7,52*,65*,35,18,63*,37*,69*
Cc1nc(-c2ccc(NC(=O)c3ccco3)cc2)cs1,51*,18,43*,68*,-12,51,22,50*,67*
NNc1nc(-c2ccccc2)c2cc(Cl)ccc2n1,54*,47,48*,63*,32,9,32*,24,52*
Cc1ccc(C(=O)NNC(=O)c2ccc(-n3cncn3)c([N+](=O)[O-])c2)cc1,4,-4,6,-19,-2,24,x,x,x
Cc1ccc(C)c(NC(=S)NNc2ccc(F)cc2F)c1,47*,8,13,58*,-18,-7,42*,x,57*
COc1ccc(OCC(=O)Nc2ccc(S(=O)(=O)N(C)c3ccccc3)cc2)cc1,22,11,22,30,-2,-6,x,x,x
Cc1nc2ccccc2c2c(N)c3ccccc3n12,41*,1,77*,53*,18,35,47*,29,55*
O=C(c1ccc2c(c1)OCCO2)C1CCN(S(=O)(=O)c2ccc(F)cc2)CC1,43*,x,50*,57*,18,-6,42*,40*,47*
COc1ccccc1C(=O)O/N=C(\N)c1ccccc1Cl,41*,-4,35,52*,28,8,40*,x,32
COc1cc(C=O)c(Br)cc1OC1CCCC1,48*,3,45*,56*,6,-1,33*,34*,53*
O=C(Nc1nc(-c2cccs2)c(C(=O)C(F)(F)F)s1)c1ccco1,56*,-7,56*,62*,2,2,73*,59*,79*
CCOc1ccc(C(=O)CN2CCN(S(=O)(=O)c3ccc(Br)cc3)CC2)cc1,17,1,13,23,-16,x,x,x,x
SMILES,tim10-1 inh,SKKanGAS inh,TIM10 inh,tim23-1 inh,Calb FLC,PfHsp90 set2,tim10-1 conf,TIM10 conf,tim23-1 confirm
Cc1cc(C)nc(NC(=O)c2ccc(COc3ccccc3Cl)cc2)c1,18,18,15,25,3,-3,x,x,x
C=CCNc1cc(F)ccc1S(=O)(=O)NCC=C,16,x,5,32,x,-10,x,x,x
O=C(N=Nc1c(O)n(Cc2ccccc2)c2ccccc12)c1ccc(O)cc1,18,44,22,35,12,-24,x,x,x
N/C(=N\OC(=O)c1cccs1)C1(c2ccc(Cl)cc2Cl)CC1,50*,-5,66*,74*,-15,-23,45*,76*,73*
Cc1ccc(-c2nnc(C)c(N3CCCC3)n2)cc1,42*,-1,29,54*,-7,20,25,x,69*
COc1ccc(NC(=O)/C(Cl)=C(/Cl)S(=O)Cc2ccccc2Cl)cn1 (stereo not given),42*,x,55*,79*,x,107*,23,84*,21
Cc1ccnc2ccc(-c3nc4ccccc4o3)cc12,8,x,34,26,x,-20,x,x,x
Cc1cc(N/N=C2/CCCc3ccccc32)nc2ccccc12,-12,9,6,22,-21,-16,x,x,x
CCOc1ccc(CCNC(=O)COC(=O)c2nc(Cl)ccc2Cl)cc1OCC,28,-3,7,30,-4,-25,x,x,x
COc1ccc(C(=O)Nc2ccccc2C(=O)N/N=C/c2ccco2)cc1,67*,1,47*,72*,2,42,68*,43*,72*
